# Reference: PubChem BioAssay
# Active and inactive are the calls of the source.
# Columns and labels:
# [1] = optical density shifts of acrAB sulA E. coli – strain DRC41, OD650, 48 h, E. coli filamentation inducer project, primary screen (AID 1152); settings: higher = more signal, called active from +8 up or from −8 down;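 further: E. coli MC1000 strain DRC41 lacking acrAB efflux pump and sulA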
# [2] = probe aLefty1 binding on compound microarray – biochemical, small-molecule microarray, 635/667 nm fluorescence, primary screen (AID 1153); settings: higher = more signal;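 further: score merges spot fluorescence with signal-to-noise ratio from the scanned slide images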
# [3] = plasmodial surface anion channel blockers, osmotic lysis – cell-based, P. falciparum Indochina, OD700, 1 h, primary screen (AID 1154); settings: P. falciparum Indochina infected RBC osmotic lysis, higher = more signal, called active from +8 up or from −8 down
# [4] = plasmodial surface anion channel blockers, osmotic lysis – cell-based, P. falciparum Indochina, OD700, 2 h, primary screen (AID 1155);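 further: lysis reports solute entry through the parasite surface anion channel PSAC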; settings: P. falciparum Indochina infected erythrocytes, higher = more signal, called active from +8 up or from −8 down
# [5] = changes in parasitized red cell lysis, either direction – P. falciparum Indochina, OD700, 3 h, PSAC antagonist project, primary screen (AID 1156); settings: P. falciparum-infected erythrocytes, osmotic lysis, higher = more signal, called active from +8 up or from −8 down
# [6] = plasmodial surface anion channel blockers, osmotic lysis – cell-based, P. falciparum Indochina, OD700, 18 h, primary screen (AID 1157); settings: P. falciparum Indochina infected erythrocytes, osmotic lysis OD700, 18 h; higher = more signal, called active from +8 up or from −8 down
# [7] = S6 kinase pathway phospho-S6 level changes – cell-based, A549, cytoblot, luminescence, serum-stimulated, primary screen (AID 1158); settings: 5 h, higher = more signal;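 further: serum-stimulated A549 lung adenocarcinoma cells; signal is phosphorylated S6 detected by cytoblot immunostaining with HRP secondary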
# [8] = target: NADPH oxidase 2 (Homo sapiens) (UniProt P04839); experiment: compounds shifting NOX2 Amplex Red fluorescence – cell-based, HEK293-NOX2, PMA-stimulated, NOX inhibitor project, primary screen (AID 1159); settings: 45 min, higher = more signal, called active from +8 up or from −8 down; further: test concentration not given here
# NADPH oxidase 2 (Homo sapiens), sequence (P04839 whole entry, looked up): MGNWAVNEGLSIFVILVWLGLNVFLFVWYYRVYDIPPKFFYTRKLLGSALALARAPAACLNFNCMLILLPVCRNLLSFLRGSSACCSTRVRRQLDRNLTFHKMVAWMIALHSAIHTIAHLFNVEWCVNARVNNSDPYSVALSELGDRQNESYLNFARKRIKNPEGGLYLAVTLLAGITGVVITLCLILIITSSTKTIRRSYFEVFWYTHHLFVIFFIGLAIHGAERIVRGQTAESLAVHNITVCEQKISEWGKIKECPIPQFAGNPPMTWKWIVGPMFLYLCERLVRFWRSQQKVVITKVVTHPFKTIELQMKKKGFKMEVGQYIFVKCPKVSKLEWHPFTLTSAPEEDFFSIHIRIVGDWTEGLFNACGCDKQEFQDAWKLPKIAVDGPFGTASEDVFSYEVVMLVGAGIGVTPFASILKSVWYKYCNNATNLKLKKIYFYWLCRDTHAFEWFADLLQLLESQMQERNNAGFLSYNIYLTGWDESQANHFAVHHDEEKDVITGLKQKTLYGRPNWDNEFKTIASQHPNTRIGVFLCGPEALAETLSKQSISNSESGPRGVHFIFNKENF
# [9] = target: NADPH oxidase 4 (Homo sapiens) (UniProt Q9NPH5); experiment: compounds shifting NOX4 Amplex Red fluorescence – cell-based, HEK293-NOX4, tetracycline-induced, NOX inhibitor project, primary screen (AID 1160); settings: HEK293-NOX4, Amplex Red H2O2 fluorescence, 45 min; higher = more signal, called active from +8 up or from −8 down
# NADPH oxidase 4 (Homo sapiens), sequence (Q9NPH5 whole entry, looked up): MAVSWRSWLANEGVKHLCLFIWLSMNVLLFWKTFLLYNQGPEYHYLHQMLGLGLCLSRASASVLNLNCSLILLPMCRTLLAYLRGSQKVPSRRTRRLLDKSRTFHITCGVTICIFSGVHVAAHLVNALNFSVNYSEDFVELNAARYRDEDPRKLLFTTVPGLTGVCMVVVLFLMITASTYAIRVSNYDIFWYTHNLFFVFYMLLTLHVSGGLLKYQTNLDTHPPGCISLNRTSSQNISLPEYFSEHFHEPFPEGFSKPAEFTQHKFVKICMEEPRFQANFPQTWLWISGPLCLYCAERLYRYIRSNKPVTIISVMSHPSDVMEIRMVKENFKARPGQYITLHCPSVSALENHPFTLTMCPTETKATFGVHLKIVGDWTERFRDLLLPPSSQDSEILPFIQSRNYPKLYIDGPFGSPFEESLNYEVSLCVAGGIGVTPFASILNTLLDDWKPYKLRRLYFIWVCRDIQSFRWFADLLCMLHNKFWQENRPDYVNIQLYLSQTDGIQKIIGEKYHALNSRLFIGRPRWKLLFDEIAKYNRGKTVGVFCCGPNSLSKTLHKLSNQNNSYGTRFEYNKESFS
# [10] = target: NADPH oxidase 5 (Homo sapiens) (UniProt Q96PH1); experiment: compounds shifting NOX5 Amplex Red fluorescence – cell-based, HEK293-NOX5, NOX inhibitor project, primary screen (AID 1161); settings: HEK293-NOX5, ionomycin, 45 min, higher = more signal
# NADPH oxidase 5 (Homo sapiens), sequence (Q96PH1 whole entry, looked up): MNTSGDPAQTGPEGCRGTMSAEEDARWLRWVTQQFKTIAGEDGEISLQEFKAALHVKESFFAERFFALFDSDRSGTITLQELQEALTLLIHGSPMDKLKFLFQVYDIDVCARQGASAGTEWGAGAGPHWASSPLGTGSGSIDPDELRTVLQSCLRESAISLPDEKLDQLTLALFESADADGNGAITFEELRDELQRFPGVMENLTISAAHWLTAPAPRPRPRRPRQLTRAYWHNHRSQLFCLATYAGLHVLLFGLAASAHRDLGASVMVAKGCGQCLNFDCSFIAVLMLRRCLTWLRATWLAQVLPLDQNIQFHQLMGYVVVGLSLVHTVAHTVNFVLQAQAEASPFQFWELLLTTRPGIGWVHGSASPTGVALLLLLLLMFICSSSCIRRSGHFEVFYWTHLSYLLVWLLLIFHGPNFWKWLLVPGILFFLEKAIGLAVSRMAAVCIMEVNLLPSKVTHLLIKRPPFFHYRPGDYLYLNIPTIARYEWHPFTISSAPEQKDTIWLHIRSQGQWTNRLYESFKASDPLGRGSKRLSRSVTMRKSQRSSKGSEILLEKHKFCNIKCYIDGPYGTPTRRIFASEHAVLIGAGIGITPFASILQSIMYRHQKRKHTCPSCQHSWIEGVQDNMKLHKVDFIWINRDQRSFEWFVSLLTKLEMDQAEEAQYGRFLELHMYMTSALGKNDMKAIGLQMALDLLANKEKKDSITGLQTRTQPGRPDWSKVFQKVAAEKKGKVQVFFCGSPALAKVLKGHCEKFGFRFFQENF
# [11] = compound effects on lung adenocarcinoma cell viability – A549, calcein-AM fluorescence, 48 h, basal, profiling panel (AID 1162); settings: higher = more signal; further: test concentration not given here
# [12] = compound effects on differentiated 3T3-L1 adipocyte viability – cell-based, 3T3-L1 adipocytes, calcein-AM fluorescence, 48 h, basal, profiling panel (AID 1163); settings: 3T3-L1 adipocytes viability, higher = more signal; further: test concentration not given here
# [13] = compound effects on hepatocellular carcinoma cell viability – HepG2, calcein-AM fluorescence, 48 h, basal, profiling panel (AID 1164); settings: higher = more signal; further: test concentration not given here
# [14] = compound effects on multiple myeloma cell viability – MM1S, calcein-AM fluorescence, 48 h, basal, profiling panel (AID 1165); settings: higher = more signal;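 further: viability of MM1S multiple myeloma cells under basal unstimulated conditions; test concentration not given here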
# [15] = calcein-AM signal in unstimulated myeloma cells – cell-based, calcein-AM fluorescence, 48 h, PK04 Diversity Set, profiling panel (AID 1166); settings: RPMI8226 myeloma viability, higher = more signal;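 further: cells grown under basal conditions without added stimulus; test concentration not given here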
# [16] = JC-1 mitochondrial signal, unstimulated HepG2 cells – cell-based, JC-1 fluorescence, 24 h, 100 nL compound, profiling panel (AID 1167); settings: HepG2 mitochondrial potential, higher = more signal; further: test concentration not given here
# [17] = JC-1 mitochondrial signal, unstimulated adipocytes – cell-based, JC-1 fluorescence, 3T3-L1 adipocytes, 24 h, 100 nL compound, profiling panel (AID 1168); settings: JC-1 mitochondrial fluorescence, higher = more signal, called active from +8 up or from −8 down; further: test concentration not given here
# [18] = JC-1 mitochondrial signal, unstimulated myeloma cells – cell-based, JC-1 fluorescence, RPMI8226, 24 h, 100 nL compound, profiling panel (AID 1169); settings: JC-1 mitochondrial potential fluorescence, higher = more signal; further: test concentration not given here
# [19] = JC-1 mitochondrial signal, unstimulated MM1S myeloma – cell-based, JC-1 fluorescence, 24 h, 100 nL compound, profiling panel (AID 1170); settings: MM1S mitochondrial potential, higher = more signal; further: test concentration not given here
# [20] = resazurin metabolic signal in A549 cells – cell-based, resazurin fluorescence, 24 h, PK04 Diversity Set, profiling panel (AID 1171); settings: A549 viability, higher = more signal, called active from +8 up or from −8 down; further: test concentration not given here
SMILES,z-score [1],composite z-score [2],z-score [3],z-score [4],z-score [5],z-score [6],z-score [7],z-score [8],z-score [9],z-score [10],z-score [11],z-score [12],z-score [13],z-score [14],z-score [15],z-score [16],z-score [17],z-score [18],z-score [19],z-score [20]
COc1ccc([Si](C)(C)[C@H]2[C@H](CCn3cc(CCO)nn3)O[C@@]3(C(=O)N(Cc4cccc(N5C(=O)c6cccc7cccc5c67)c4)c4ccccc43)[C@@H]2C)cc1,0.652 (inactive),0.466,5.3 (inactive),2.43 (inactive),1.32 (inactive),1.36 (inactive),0.615,0.782 (inactive),1.74 (inactive),2.97,-1.05,-0.354,-4.39,-2.83,-4.51,1.6,2.9 (inactive),-1.05,-2.03,-3.05 (inactive)
COC(=O)[C@H]1N=C(c2ccc(OCCCO)cc2)O[C@H]1c1ccccc1CN=[N+]=[N-],0.495 (inactive),0.938,24 (active),7.57 (inactive),1.35 (inactive),1.11 (inactive),-0.221,-0.102 (inactive),1.43 (inactive),0.352,-0.348,-0.409,0.0036,-1.95,-0.35,-0.393,0.957 (inactive),0.344,-0.823,2.65 (inactive)
O=C1C[C@@](C(=O)O)(c2ccc([N+](=O)[O-])cc2)[C@@H](c2ccc(CO)cc2)N1CC12CC3CC(CC(C3)C1)C2,-0.146 (inactive),0.0041,6.47 (inactive),0.964 (inactive),2.67 (inactive),0.279 (inactive),0.469,-0.545 (inactive),-2.72 (inactive),-1.01,0.0051,0.0068,0.313,-1.49,-2.4,0.609,0.473 (inactive),-0.15,-0.811,0.689 (inactive)
O=C1NC(=O)C2C1C=CC(C(O)CCc1ccccc1)N2Nc1ccccn1 (stereo not given),0.0468 (inactive),0.0844,-0.247 (inactive),-0.752 (inactive),-0.548 (inactive),-1.97 (inactive),1,-1.43 (inactive),-3.34 (inactive),-1.52,-1.58,0.0058,1.23,0.87,1.02,-0.149,-0.382 (inactive),0.282,0.228,-1.72 (inactive)
COc1cc(C(O)C2C=CC3C(=O)NC(=O)C3N2Nc2ccc(Cl)cc2Cl)cc(OC)c1OC (stereo not given),-1.52 (inactive),0.505,1.94 (inactive),1.49 (inactive),0.0681 (inactive),1.24 (inactive),-0.778,-0.885 (inactive),-5.56 (inactive),-3.11,-0.797,0.349,-0.751,0.192,-1.44,-0.359,-1.63 (inactive),-0.82,0.483,-0.315 (inactive)
COCCCNC(=O)[C@@]1(Cc2ccccc2)COC(c2ccc(OCCCO)cc2)=N1,1.76 (inactive),1.1,22 (active),4.97 (inactive),1.12 (inactive),1.04 (inactive),-0.194,-1.25 (inactive),1.05 (inactive),-0.909,0.654,-0.598,1.02,-0.35,-1.04,-1.11,0.154 (inactive),-0.367,-0.693,0.244 (inactive)
COCCCNC(=O)[C@@]1(Cc2ccccc2CN=[N+]=[N-])N=C(c2ccc(OCCCO)cc2)O[C@H]1c1ccccc1N=[N+]=[N-],2.51 (inactive),0.0643,36.4 (active),30.8 (active),2.72 (inactive),3.1 (inactive),-0.0478,0.0139 (inactive),1.3 (inactive),-1.31,-0.121,-0.0406,0.35,-1.34,-3.87,1.36,1.98 (inactive),-1.06,-0.156,-1.47 (inactive)
COCCOC(=O)N1C(=O)[C@@]2(c3cc(C#Cc4ccc(OC)cc4)ccc31)[C@H](C(=O)N1CCc3cc(OC)c(OC)cc3C1)[C@H]1C(=O)O[C@H](c3ccccc3)[C@H](c3ccccc3)N1[C@@H]2c1ccc(OCCO)cc1,0.59 (inactive),0.0391,6.15 (inactive),2.99 (inactive),1.69 (inactive),1.42 (inactive),0.228,-0.306 (inactive),-1.58 (inactive),-0.623,-0.403,1.41,-1.13,-0.0142,-1.38,-0.999,2.31 (inactive),-0.223,-0.919,-0.0945 (inactive)
C[N+](C)(C)CCCCCCNC(=O)[C@H]1C[C@H]2C(=O)N3CCC[C@H]3C(=O)N2[C@H]1c1cccc(OCCO)c1,-0.507 (inactive),0.0683,5.47 (inactive),0.64 (inactive),-2.56 (inactive),0.498 (inactive),-0.632,1.18 (inactive),1.27 (inactive),0.865,-0.538,-1.25,-0.684,0.429,0.512,-1.68,-0.416 (inactive),-0.173,-0.167,0.558 (inactive)
CN1C(=O)C2C=CC(C(O)c3cccc4ccccc34)N(NC(=O)OC(C)(C)C)C2C1=O (stereo not given),-0.622 (inactive),0.966,1.15 (inactive),0.564 (inactive),0.0094 (inactive),0.877 (inactive),-1.22,-0.492 (inactive),-3.85 (inactive),0.409,-0.927,-0.0679,-0.559,-0.248,-1.49,-2.24,-0.532 (inactive),0.219,0.437,-0.195 (inactive)
O=C1O[C@H](c2ccccc2)[C@H](c2ccccc2)N2[C@H]1[C@@H](C(=O)N1CCN(c3ncccn3)CC1)[C@]1(C(=O)Nc3ccc(C#CCCO)cc31)[C@H]2c1ccccc1OCCO,0.313 (inactive),-0.012,2.7 (inactive),1.55 (inactive),0.561 (inactive),0.657 (inactive),-0.673,1.45 (inactive),0.492 (inactive),0.333,1.09,0.569,0.313,-0.445,-2.95,0.308,0.488 (inactive),-0.794,-0.0117,1.92 (inactive)
CCOC(=O)C[C@H]1[C@H](OC(=O)Cc2ccc3c(c2)OCO3)[C@@H](NC(=O)c2ccccc2)c2cc(OCCCO)ccc2N1C(=O)c1ccccc1,1.7 (inactive),-0.103,1.05 (inactive),0.396 (inactive),-0.707 (inactive),-0.281 (inactive),0.149,0.366 (inactive),0.759 (inactive),0.322,-0.11,0.232,1.52,-0.266,0.503,0.614,0.746 (inactive),0.684,-0.96,0.323 (inactive)
[N-]=[N+]=Nc1ccccc1C[C@]1(C(=O)NCCN2CCOCC2)N=C(c2ccc(OCCCO)cc2)O[C@H]1c1ccccc1N=[N+]=[N-],1.11 (inactive),0.628,27.7 (active),23.2 (active),1.35 (inactive),4.41 (inactive),1.75,-2.69 (inactive),0.686 (inactive),-1.15,0.0861,0.784,-0.111,-2.41,-1.2,1.23,1.27 (inactive),-1,-0.571,-2.47 (inactive)
O=C1C2C=CC(C(O)c3ccc(Br)cc3)N(Nc3ccccc3)C2C(=O)N1c1ccccc1 (stereo not given),-1.78 (inactive),0.305,8.27 (active),1.8 (inactive),0.244 (inactive),1.25 (inactive),-0.554,-1.82 (inactive),-4.09 (inactive),-2.39,-1.17,-1.45,-0.5,-1.27,0.134,-1.92,-0.711 (inactive),-0.163,-0.0898,-0.201 (inactive)
CC(=O)NCCCC[C@@H]1NC(=O)[C@@H]2C[C@H](C(=O)NCCCC[N+](C)(C)C)[C@H](c3cccc(OCCO)c3)N2C1=O,-0.832 (inactive),0.206,1.63 (inactive),0.372 (inactive),-0.122 (inactive),0.154 (inactive),-0.246,0.151 (inactive),-0.0151 (inactive),1.29,-1.05,-1.28,-0.776,-0.265,-1.95,-0.851,-0.0939 (inactive),0.287,0.235,-0.485 (inactive)
CC(C)CNC(=O)[C@@]1(c2ccc([N+](=O)[O-])cc2)CC(=O)N(C(C)C)[C@@H]1c1ccc(CO)cc1,1.27 (inactive),-0.0547,0.224 (inactive),-0.227 (inactive),-1.64 (inactive),-0.533 (inactive),0.557,-0.145 (inactive),-0.423 (inactive),-1.44,0.264,-0.0455,0.0153,-1.07,0.399,0.621,-0.167 (inactive),0.604,-0.131,0.591 (inactive)
CC1CC/C=C\[C@H]2OC34C=CCN(Cc5ccccc5)C(=O)[C@H]3N(CCO)C(=O)[C@@H]4C2C(=O)O1 (stereo not given in full),0.788 (inactive),-0.0867,3.52 (inactive),-0.133 (inactive),0.272 (inactive),-0.18 (inactive),-0.0144,1.66 (inactive),0.0441 (inactive),2.24,-0.106,1.1,0.337,1.47,-0.105,0.0673,0.488 (inactive),-0.657,2.1,-0.783 (inactive)
